# From PubChem BioAssay
# Activity calls are given as the source filed them.
# How the values were obtained:
# [1] = E. coli DRC41 culture turbidity changes, primary screen, E. coli filamentation inducer project, strain DRC41, OD650, 48 h (AID 1152);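 also: E. coli MC1000 strain DRC41 lacking acrAB efflux pump and sulA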; details: E. coli DRC41 (acrAB sulA), higher = more signal, called active from +8 up or from −8 down
# [2] = small-molecule binders of probe aLefty1, primary screen, biochemical, small-molecule microarray, 635/667 nm fluorescence (AID 1153); details: higher = more signal;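 also: score merges spot fluorescence with signal-to-noise ratio from the scanned slide images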
# [3] = PSAC antagonists in infected red cells, primary screen, cell-based, P. falciparum Indochina, OD700, 1 h (AID 1154); details: P. falciparum Indochina infected RBC osmotic lysis, higher = more signal, called active from +8 up or from −8 down
# [4] = PSAC antagonists in infected red cells, primary screen, cell-based, P. falciparum Indochina, OD700, 2 h (AID 1155);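 also: lysis reports solute entry through the parasite surface anion channel PSAC; channel blockers reduce lysis of infected cells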; details: P. falciparum Indochina infected erythrocytes, osmotic lysis OD700; higher = more signal, called active from +8 up or from −8 down
# [5] = osmotic lysis modulators in infected erythrocytes, primary screen, PSAC antagonist project, cell-based, P. falciparum Indochina, OD700, 3 h (AID 1156); details: higher = more signal, called active from +8 up or from −8 down
# [6] = PSAC antagonists in infected red cells, primary screen, cell-based, P. falciparum Indochina, OD700, 18 h (AID 1157); details: P. falciparum Indochina infected erythrocytes, osmotic lysis OD700, 18 h; higher = more signal, called active from +8 up or from −8 down
# [7] = modulators of S6 phosphorylation in cells, primary screen, cell-based, A549, cytoblot, luminescence, serum-stimulated (AID 1158); details: A549 phospho-S6 cytoblot, 5 h, higher = more signal;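 also: serum-stimulated A549 lung adenocarcinoma cells; signal is phosphorylated S6 detected by cytoblot immunostaining with HRP secondary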
# [8] = target: NADPH oxidase 2 (Homo sapiens) (UniProt P04839); assay: NOX2-dependent H2O2 signal modulators, primary screen, NOX inhibitor project, cell-based, HEK293-NOX2, PMA-stimulated, Amplex Red fluorescence (AID 1159); details: 45 min, higher = more signal, called active from +8 up or from −8 down; also: test concentration not given here
# [9] = target: NADPH oxidase 4 (Homo sapiens) (UniProt Q9NPH5); assay: NOX4-dependent H2O2 signal modulators, primary screen, NOX inhibitor project, cell-based, HEK293-NOX4, tetracycline-induced, Amplex Red fluorescence (AID 1160); details: 45 min, higher = more signal, called active from +8 up or from −8 down
# [10] = target: NADPH oxidase 5 (Homo sapiens) (UniProt Q96PH1); assay: NOX5-dependent H2O2 signal modulators, primary screen, NOX inhibitor project, cell-based, HEK293-NOX5, Amplex Red fluorescence (AID 1161); details: HEK293-NOX5, ionomycin, 45 min, higher = more signal
# [11] = A549 cell viability effects, profiling panel, calcein-AM fluorescence, 48 h, basal (AID 1162); details: higher = more signal; also: test concentration not given here
# [12] = adipocyte viability effects, profiling panel, cell-based, 3T3-L1 adipocytes, calcein-AM fluorescence, 48 h, basal (AID 1163); details: 3T3-L1 adipocytes viability, higher = more signal; also: test concentration not given here
# [13] = HepG2 cell viability effects, profiling panel, calcein-AM fluorescence, 48 h, basal (AID 1164); details: higher = more signal; also: test concentration not given here
# [14] = MM1S cell viability effects, profiling panel, calcein-AM fluorescence, 48 h, basal (AID 1165); details: higher = more signal;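 also: viability of MM1S multiple myeloma cells under basal unstimulated conditions; test concentration not given here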
# [15] = basal RPMI8226 viability, no added stimulus, profiling panel, cell-based, calcein-AM fluorescence, 48 h, PK04 Diversity Set (AID 1166); details: RPMI8226 myeloma viability, higher = more signal;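 also: cells grown under basal conditions without added stimulus; test concentration not given here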
# [16] = basal HepG2 mitochondrial membrane potential changes, profiling panel, cell-based, JC-1 fluorescence, 24 h, 100 nL compound (AID 1167); details: higher = more signal; also: test concentration not given here
# [17] = basal 3T3-L1 adipocyte mitochondrial potential changes, profiling panel, cell-based, JC-1 fluorescence, 3T3-L1 adipocytes, 24 h, 100 nL compound (AID 1168); details: JC-1 mitochondrial fluorescence, higher = more signal, called active from +8 up or from −8 down; also: test concentration not given here
# [18] = basal RPMI8226 mitochondrial membrane potential changes, profiling panel, cell-based, JC-1 fluorescence, 24 h, 100 nL compound (AID 1169); details: RPMI8226 myeloma, JC-1 mitochondrial potential fluorescence, higher = more signal; also: test concentration not given here
# [19] = basal MM1S mitochondrial membrane potential changes, profiling panel, cell-based, JC-1 fluorescence, 24 h, 100 nL compound (AID 1170); details: higher = more signal; also: test concentration not given here
# [20] = A549 lung cancer cell viability effects, profiling panel, resazurin fluorescence, 24 h, PK04 Diversity Set (AID 1171); details: higher = more signal, called active from +8 up or from −8 down; also: test concentration not given here
# NADPH oxidase 4 (Homo sapiens), sequence (Q9NPH5 whole entry, looked up): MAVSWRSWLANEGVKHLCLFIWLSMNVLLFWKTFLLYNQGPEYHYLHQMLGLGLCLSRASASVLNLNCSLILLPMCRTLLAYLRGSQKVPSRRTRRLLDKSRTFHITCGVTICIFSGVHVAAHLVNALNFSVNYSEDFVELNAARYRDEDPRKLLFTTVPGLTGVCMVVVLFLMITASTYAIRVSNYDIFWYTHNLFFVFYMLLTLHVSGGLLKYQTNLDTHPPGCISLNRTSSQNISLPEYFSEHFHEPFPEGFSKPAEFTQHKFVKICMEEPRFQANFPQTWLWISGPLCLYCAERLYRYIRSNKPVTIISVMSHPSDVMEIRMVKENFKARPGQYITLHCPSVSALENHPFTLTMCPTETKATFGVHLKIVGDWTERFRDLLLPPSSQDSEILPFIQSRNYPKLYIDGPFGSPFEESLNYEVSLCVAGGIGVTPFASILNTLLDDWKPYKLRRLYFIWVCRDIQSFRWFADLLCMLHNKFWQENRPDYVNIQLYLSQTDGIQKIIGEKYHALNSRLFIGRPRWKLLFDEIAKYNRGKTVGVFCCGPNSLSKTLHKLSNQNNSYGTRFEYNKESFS
# NADPH oxidase 5 (Homo sapiens), sequence (Q96PH1 whole entry, looked up): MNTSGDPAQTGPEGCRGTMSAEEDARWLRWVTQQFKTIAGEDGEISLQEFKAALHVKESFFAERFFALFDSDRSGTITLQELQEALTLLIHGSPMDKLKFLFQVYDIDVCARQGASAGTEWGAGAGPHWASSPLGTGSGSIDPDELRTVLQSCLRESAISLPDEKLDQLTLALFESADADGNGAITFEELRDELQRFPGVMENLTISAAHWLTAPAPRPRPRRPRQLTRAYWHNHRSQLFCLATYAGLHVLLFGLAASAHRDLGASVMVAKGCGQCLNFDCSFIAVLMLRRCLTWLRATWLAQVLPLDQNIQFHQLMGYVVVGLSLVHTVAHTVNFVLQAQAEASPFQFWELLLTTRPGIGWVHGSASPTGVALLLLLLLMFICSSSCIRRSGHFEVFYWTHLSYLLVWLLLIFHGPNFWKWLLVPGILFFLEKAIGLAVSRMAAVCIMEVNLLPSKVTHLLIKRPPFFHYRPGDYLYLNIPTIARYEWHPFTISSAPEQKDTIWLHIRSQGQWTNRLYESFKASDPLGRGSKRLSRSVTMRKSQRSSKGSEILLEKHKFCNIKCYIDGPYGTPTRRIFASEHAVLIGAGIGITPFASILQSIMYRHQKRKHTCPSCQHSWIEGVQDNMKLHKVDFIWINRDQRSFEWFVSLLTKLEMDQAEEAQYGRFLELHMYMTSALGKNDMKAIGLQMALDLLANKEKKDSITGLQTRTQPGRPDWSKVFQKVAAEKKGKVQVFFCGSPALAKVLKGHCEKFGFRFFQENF
# NADPH oxidase 2 (Homo sapiens), sequence (P04839 whole entry, looked up): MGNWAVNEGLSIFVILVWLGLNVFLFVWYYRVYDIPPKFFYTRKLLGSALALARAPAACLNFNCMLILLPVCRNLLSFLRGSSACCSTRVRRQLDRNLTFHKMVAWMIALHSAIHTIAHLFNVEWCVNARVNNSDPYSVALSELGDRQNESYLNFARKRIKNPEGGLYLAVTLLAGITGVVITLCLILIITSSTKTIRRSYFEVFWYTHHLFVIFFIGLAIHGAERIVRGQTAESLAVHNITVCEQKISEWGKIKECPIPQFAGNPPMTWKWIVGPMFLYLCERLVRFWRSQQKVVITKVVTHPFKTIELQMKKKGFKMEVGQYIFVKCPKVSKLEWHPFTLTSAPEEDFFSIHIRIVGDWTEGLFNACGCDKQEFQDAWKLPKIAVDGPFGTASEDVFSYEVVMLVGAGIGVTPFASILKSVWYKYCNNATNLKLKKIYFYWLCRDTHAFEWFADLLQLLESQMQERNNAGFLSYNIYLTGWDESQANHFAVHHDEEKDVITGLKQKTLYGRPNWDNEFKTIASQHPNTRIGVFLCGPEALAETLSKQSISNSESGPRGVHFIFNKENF
Compound,z-score [1],composite z-score [2],z-score [3],z-score [4],z-score [5],z-score [6],z-score [7],z-score [8],z-score [9],z-score [10],z-score [11],z-score [12],z-score [13],z-score [14],z-score [15],z-score [16],z-score [17],z-score [18],z-score [19],z-score [20]
O=C1OC[C@@H](c2ccccc2)n2cc(/C=C/c3ccccc3)cc21,0.989 (inactive),-0.0868,16.3 (active),0.408 (inactive),2.6 (inactive),-1.8 (inactive),0.693,0.0419 (inactive),0.618 (inactive),-0.408,-0.235,1.75,-0.202,-0.472,-0.597,-0.564,0.156 (inactive),-0.161,-0.735,0.229 (inactive)
CN1C(=O)C2C=CC(C(O)c3cccs3)N(N(c3ccccc3)c3ccccc3)C2C1=O (stereo not given),-0.822 (inactive),0.25,0.929 (inactive),1 (inactive),0.157 (inactive),0.556 (inactive),-0.967,-0.915 (inactive),-1.84 (inactive),-1.25,-0.404,-1.97,0.44,0.442,0.398,0.27,-1.02 (inactive),-0.24,-0.694,-0.659 (inactive)
COc1ccc(-c2cc3c(c(CCc4ccccc4)n2)[Si](C(C)C)(C(C)C)O[C@H]3c2ccccc2)cn1,0.0534 (inactive),-0.193,4.29 (inactive),1.36 (inactive),-0.449 (inactive),0.775 (inactive),-0.643,0.947 (inactive),0.741 (inactive),0.0862,0.359,-0.724,1.27,-1.82,-2.55,-2.71,-0.904 (inactive),-0.405,-0.622,0.996 (inactive)
CC(CO)N1C(=O)[C@@H]2[C@H]3C(=O)OCC=C[C@H]3OC23C=CCN(c2ccc4ccccc4c2)C(=O)[C@@H]13 (stereo not given in full),-0.855 (inactive),0.0927,0.201 (inactive),0.0537 (inactive),0.162 (inactive),-0.0627 (inactive),-0.409,0.405 (inactive),0.512 (inactive),1.79,0.0456,0.0291,-0.432,-0.496,-0.149,-0.626,-0.654 (inactive),0.109,0.563,0.873 (inactive)
O=C(NCCN1CCOCC1)[C@@H]1c2ccccc2C(=O)N(CC23CC4CC(CC(C4)C2)C3)[C@H]1c1ccc(CO)cc1,0.0865 (inactive),0.409,2.89 (inactive),1.09 (inactive),1.29 (inactive),0.744 (inactive),-0.407,-0.0458 (inactive),-1.7 (inactive),-1.61,-0.0791,1.43,0.45,-0.846,-0.327,2.95,-0.634 (inactive),0.434,-0.388,1.8 (inactive)
C=CCNC(=O)[C@H]1[C@@H]2C(=O)O[C@@H](c3ccccc3)[C@@H](c3ccccc3)N2[C@@H](c2ccc(OCCO)cc2)[C@]12C(=O)Nc1ccc(C#Cc3ccc(OC)cc3)cc12,-0.0405 (inactive),-0.248,3.42 (inactive),2.19 (inactive),0.866 (inactive),1.4 (inactive),-0.0157,0.87 (inactive),0.34 (inactive),1.43,-1.09,2.01,-0.845,-0.291,-2.14,-1.38,3.11 (inactive),-1.22,-0.867,-1.04 (inactive)
COC(=O)[C@]1(Cc2ccccc2CN=[N+]=[N-])N=C(c2ccc(OCCCO)cc2)O[C@@H]1c1ccccc1N=[N+]=[N-],0.204 (inactive),0.167,31.1 (active),28.4 (active),0.444 (inactive),7.23 (inactive),-0.424,-0.938 (inactive),0.298 (inactive),1.44,-3.25,-0.028,-5.51,-3.55,-4,1.52,-0.387 (inactive),-1.06,-2.47,-2.73 (inactive)
O=C1NC(=O)C2C1C=CC(C(O)c1ccc(F)cc1)N2Nc1ccc(Cl)cc1Cl (stereo not given),-1.89 (inactive),-0.017,3.43 (inactive),0.615 (inactive),-0.695 (inactive),1.22 (inactive),0.0765,-0.018 (inactive),-5.68 (inactive),-3.23,-2.35,-0.275,-3.57,-2.88,-2.29,-3.47,-0.472 (inactive),-0.0645,0.174,-2.11 (inactive)
COC(=O)Cn1c(C(=O)N(C)C)cc2c1C[C@H]1CN(C(=O)c3ccccc3)[C@@](Cc3ccccc3)(C(=O)OC)[C@@H]21,-2.08 (inactive),0.155,-0.424 (inactive),-0.734 (inactive),-0.486 (inactive),-1.31 (inactive),0.17,0.363 (inactive),1.59 (inactive),-0.11,-0.314,0.275,-0.479,0.0914,-0.512,-1.11,-0.327 (inactive),-0.146,-1.11,0.374 (inactive)
